Laboratory results published in PubChem BioAssay (Tox21).
Results filed as inconclusive are left out. Unmarked numbers belong to inactive results. The source made the active and inactive calls. Calls come from the whole dose curve; as a rule, active = well fitted cell-killing curve with a large enough effect in the repeat runs; inconclusive = weak or mixed curves; inactive = no such curve, though single readings can be large or run the other way.

Assay: qHTS assay to identify small molecule agonists of the peroxisome proliferator-activated receptor delta (PPARd) signaling pathway - cell viability counter screen (AID 743211); note: nearly all actives have a fitted effect of over 55% in size
Settings: PPARd-bla HEK293H viability, CellTiter-Glo luminescence, 17 h; series mostly up to 62.6 µM; activity change, negative = cytotoxicity: at the top concentration
Outline: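 Tox21 library compounds, delivered in DMSO, were incubated 17 h with PPARd-bla HEK293H cells; cytotoxicity was taken from CellTiter-Glo luminescence read 30 min after reagent addition.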
% is set by controls: 0 for no effect and ±100 for the full control effect.

SMILES	activity change, negative = cytotoxicity	Potency
CN1CCC(=C2c3ccccc3CC(=O)c3sccc32)CC1	-7.88%	–
O=c1cc(-c2ccccc2)oc2ccccc12	–	inactive
OC(CCN1CCCCC1)(c1ccccc1)C1CC2C=CC1C2 (stereo not drawn)	0.908%	–
N#Cc1ccc(C2CCCc3cncn32)cc1 (stereo not drawn)	0.196% [at 29.1 µM]	–
COCCCOCCCOC	-5.11%	–
Oc1ccc(C2CNCCc3c2cc(O)c(O)c3Cl)cc1 (stereo not drawn)	3.66%	–
O=C1NC(=O)[C@@]2(CCOc3ccc(F)cc32)N1	5.39%	–
CCC=O	-0.86% [at 81.1 µM]	–
OC1CCCCC1c1ccccc1 (stereo not drawn)	-10.5%	–
CC/C=C\CC/C=C/CO	9%	–
O=[N+]([O-])c1ccc(F)cc1F	0.834% [at 81.1 µM]	–
C/C=C(\C)C#N	7.3%	–
C1OCOCO1	-10.1% [at 81.1 µM]	–
NC(CSCC(=O)O)C(=O)O (stereo not drawn)	-4.89%	–
O=C(O)Cc1ccc(CCNS(=O)(=O)c2ccc(Cl)cc2)cc1	-15.2%	–
O=C(O)CNC(=O)c1ccc([N+](=O)[O-])cc1	0.911%	–
O=C(O)CCCl	6.12% [at 81.1 µM]	–
CCCN1CCCC[C@H]1C(=O)Nc1c(C)cccc1C	7.84%	–
CCC(=O)OC(C)c1ccccc1 (stereo not drawn)	5.22%	–
CC(C)(C)c1nnc(NS(=O)(=O)c2ccccc2)s1	0.034%	–
N[C@H]1CN(c2c(F)cc3c(=O)c(C(=O)O)cn(C4C[C@H]4F)c3c2Cl)CC12CC2 (stereo partly drawn)	0.215%	–
OCCCC1CCCCC1	-3.33%	–
Nc1c[n+](N2CCOCC2)no1	-0.737%	–
O=C(O)COc1nn(Cc2ccccc2)c2ccccc12	2.48%	–
CC(C)CCCC(C)N (stereo not drawn)	-7.15%	–
Cc1ccc(C#N)cc1	9.91%	–
N=C(N)c1ccc2cc(OC(=O)c3ccc(N=C(N)N)cc3)ccc2c1	-3.53%	–
CCCCC/C=C\CCC=O	5.4%	–
